Data reported in PubChem BioAssay AID1063 (University of Pittsburgh Molecular Library Screening Center, 2008).
Hit rate of the full screen: of about 200,000 compounds, about 18,000 (9%) were called active. Many of the other results were omitted from the sample, so actives are more common in it than they were. Values without a mark were called inactive. Cut-off read from the data, not from the text of the source: active = inhibition above about 50%; inactive = the rest.

Test: Leishmania major promastigote growth inhibition, primary screen (AID 1063);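 note: promastigotes grown with compound for 44 hours at 28 °C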
Details: Leishmania major promastigotes, resazurin fluorescence viability; at 10 µM; active compounds read high

Row | Compound | inhibition
1 | CC(=O)N1C(C)c2ccccc2C(C)(C)CC12CCCCC2 (stereo unspecified) | 10.5%
2 | CSc1ncccc1C(=O)N1CCCC(CCC(=O)NCc2ccccc2F)C1 (stereo unspecified) | -5.49%
3 | CC(C)(C)NC(=O)C(=O)NN=C1CCCCCCC1 | 9.68%
4 | CCn1cc(C(=O)NCC2CCCO2)c(=O)c2cc(S(=O)(=O)N3CCCCC3)ccc21 (stereo unspecified) | 10.9%
5 | O=C(CC(=O)Nc1ccc(Cl)c(Cl)c1)N/N=C/c1ccc(O)cc1 | 59.3% (active)
6 | O=C(N1CCCC1)C12CC3CC(C1)CC(C(=O)N1CCCC1)(C3)C2 | -2.33%
7 | CCc1ccccc1NC(=O)Cc1cn(C)c2ccccc12 | 1.32%
8 | CCCCN1C(=S)NC[C@@H]1C(C)CC (stereo partly specified) | -1.31%
9 | COc1ccc(C(=O)Nc2ncc3c(n2)-c2ccccc2CC3)cc1 | 33.3%
10 | N#Cc1c(C(F)(F)F)cc(-c2ccc(Cl)cc2)nc1SCC(=O)O | -6.26%
11 | CCOC(=O)c1cccc(NC(=O)CN(c2ccc(C)cc2)S(=O)(=O)c2c(C)noc2C)c1 | 22.7%
12 | COc1ccccc1NC(=O)C1=C(C)Nc2nnnn2C1c1cccc(Br)c1 (stereo unspecified) | 95.7% (active)
13 | CCc1cccc(NC(=O)CCNS(=O)(=O)c2cccc3nonc23)c1 | -7.76%
14 | CC1(c2ccccc2)CC(C)(C)N(C(=O)c2cc([N+](=O)[O-])cc([N+](=O)[O-])c2)c2ccccc21 (stereo unspecified) | 99.6% (active)
15 | C=CCn1c(=N)n(CC(O)COc2ccc(OC)cc2)c2ccccc21 (stereo unspecified) | 34.9%
16 | Cc1onc(-c2ccccc2)c1C(=O)NNC(=S)NC(=O)c1ccc(F)cc1 | -0.74%
17 | CCN(CC)S(=O)(=O)c1ccc(N2CCCC2)c(NS(=O)(=O)c2cccs2)c1 | -1.33%
18 | Cc1ccc2c(c1)C(c1ccccc1)N(C(=O)c1ccc(S(=O)(=O)N3CCOCC3)cc1)CC(=O)N2 (stereo unspecified) | 56.5% (active)
19 | COc1ccccc1/C=N\Nc1cc(C)nc(-n2nc(C)cc2C)n1 | 98.9% (active)
20 | COc1cccc(-n2c(SCC(=O)NC3CCCCC3)nc3n[nH]c(C)c3c2=N)c1 | 20.6%
21 | Cc1cc(C)n(CCNCc2c(C(=O)N3C[C@@H](C)O[C@@H](C)C3)nc3ccc(Cl)cn23)n1 | -6.81%

Row | Compound | inhibition
22 | COc1cccc(NC(=O)c2nn(C34CC5CC(CC(C5)C3)C4)cc2[N+](=O)[O-])c1 | 66.2% (active)
23 | COc1ccc(Cl)cc1NC(=O)CN(C)Cc1ccc(OC)c(OC)c1 | 1.17%
24 | Cc1ccc(F)cc1NC(=O)Cc1nn(C)c(=O)c2ccccc12 | -5.08%
25 | Cc1ccc(NC(=S)N(CCCN2CCCC2)Cc2cccn2Cc2ccc(Cl)cc2)cc1 | 99.7% (active)
26 | O=C(Nc1cccc2ncccc12)C(Cl)(Cl)Cl | -0.02%
27 | O=C(/C=C/c1ccccc1)c1ccccc1O | 9.25%
28 | N#Cc1cc([N+](=O)[O-])ccc1Oc1cccc(/C=N/NC(=O)c2ccc(Cl)cc2)c1 | 15.7%
29 | CC(NC(=O)COC(=O)c1ccc(Cl)cc1O)c1ccc(F)cc1 (stereo unspecified) | -6.63%
30 | Cc1cccc(NC(=S)NC(=O)c2ccc(Br)o2)c1 | -3.34%
31 | Cc1ccc(C)n1NC(=O)c1ccc([N+](=O)[O-])cc1 | -0.24%
32 | Cc1ccc(CN2CCN(/N=C/c3cccnc3)CC2)c(C)c1 | 13.4%
33 | CCC(CC)C(=O)N1CC(=O)Nc2ccc(Br)cc2C1c1ccccc1 (stereo unspecified) | 14.8%
34 | CCC(C)(C)n1nnnc1C(c1ccccc1OC)N1CCSCC1 (stereo unspecified) | 6.66%
35 | C=CCO/N=C/C1=C(O)C(C(=O)OC)C(C)(C)CC1=O (stereo unspecified) | -2.09%
36 | COc1ccc(Sc2nc(-c3ccccc3)ncc2OC)cc1 | -4.44%
37 | Cc1cc(C)cc(OCC(=O)NCc2cc(C)nc3ccccc23)c1 | 36.5%
38 | COc1ccccc1C(=O)N1CC2(C)CC1CC(C)(C)C2 (stereo unspecified) | -5.56%
39 | CCOC(=O)C1=C(N)N(c2ccc(C)cc2)C2=C(C(=O)CCC2)C1c1cccs1 (stereo unspecified) | 92.3% (active)
40 | CC(Oc1cccc(NC(=O)c2cccs2)c1)C(=O)c1ccccc1 (stereo unspecified) | 16.5%
41 | CCOC(=O)N1CCN(C(=O)c2ccccc2N(Cc2ccccc2)S(=O)(=O)c2ccc(OC)cc2)CC1 | 43.4%
42 | COCCN(Cc1nc(-c2ccc(C(F)(F)F)cc2)no1)C(C)C | 0.28%

Row | Compound | inhibition
43 | COc1ccc(-n2c(C)cc(C(=O)CN3C(=O)NC4(CCc5ccccc54)C3=O)c2C)cc1 (stereo unspecified) | 98.6% (active)
44 | COc1ccc(C(C(=O)NC2CCCCC2)N(C(=O)CCl)c2ccccc2Cl)cc1 (stereo unspecified) | -1.95%
45 | COc1ccc(NC(=O)CN(C)S(=O)(=O)c2ccccc2)cc1OC | -1.12%
46 | CC(=O)NC1(c2ccc(F)cc2)CCN(C(=O)c2c(F)cccc2F)CC1 | -1.81%
47 | COC(=O)C1=CN(Cc2ccc(OC)c(OC)c2)C=C(C(=O)OC)C1c1cccs1 | 100% (active)
48 | Cc1cc(C)c2nc(-c3cccnc3)cc(C(=O)Nc3ccc(S(=O)(=O)Nc4onc(C)c4C)cc3)c2c1 | -3.47%
49 | CC(C)CNC(=O)/C=C/C(=O)O | 1.32%
50 | Fc1cccc(CSc2nnc3ccc(-c4ccncc4)nn23)c1 | 10.7%
51 | O=[N+]([O-])c1cc(S(=O)(=O)CCCN2CCOCC2)ccc1F | 1.38%
52 | O=C(C(Cc1ccccc1)n1cccc1)N1CCN(C2CCCCC2)CC1 (stereo unspecified) | 83% (active)
53 | Cc1cnc(C(=O)OCC(=O)NCCCc2ccccc2)cn1 | -4.28%
54 | CCN1CCN(C(c2cccnc2)c2cc(Cl)c3cccnc3c2O)CC1 (stereo unspecified) | 52.4% (active)
55 | Cc1cccc(Nc2ccccc2C(=O)NCc2ccco2)c1C | 38.2%
56 | CCc1ccccc1N(CC(=O)NCCSCc1ccco1)S(C)(=O)=O | -4.33%
57 | CN(Cc1ccc2nsnc2c1)Cc1nc(Cc2cccc(F)c2)no1 | -4.63%
58 | O=C(CCC(=O)c1cccs1)NCc1ccccc1 | -10.9%
59 | CCN(CCCNC(=O)CCn1c(=O)[nH]c2ccsc2c1=O)c1ccccc1 | -5.73%
60 | CCOc1ccccc1C1CC(c2cccc(NS(C)(=O)=O)c2)=NN1C(=O)c1ccccc1 (stereo unspecified) | 2.04%
61 | CCOC(=O)c1sc(NC(=O)CCN2CCOCC2)c(C(=O)OCC)c1C | 7.86%
